HT1080NT lethal: qHTS for induction of synthetic lethality in tumor cells producing 2HG: qHTS for the HT-1080-NT fibrosarcoma cell line | HT-1080-NT fibrosarcoma viability, CellTiter-Glo ATP luminescence, 48 h | actives 1.6% (n = 360,000) | Potency, µM (doses to about 46.1 µM), most hits filed as cytotoxic | AID 686970, 2013;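 note: NT is the 2HG producing partner of a matched IDH1 knockdown line; nearly all actives have a fitted effect of over 55% in size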
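Viability of the 2HG-overproducing fibrosarcoma line after 48 hours of compound exposure at 37 degrees C was determined by luminescence with CellTiter-Glo, and concentration-effect curves were then fitted and categorized.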
DT40 TDP1 CPT: qHTS for Inhibitors of human tyrosyl-DNA phosphodiesterase 1 (TDP1): qHTS in cells in presence of CPT | Potency, µM (highest dose often 46.2 µM), hits mostly inhibitors | chicken DT40 Tdp1-/-;hTDP1 cells + 20 nM CPT, ATP luminescence, 48 h | actives 12% (n = 420,000); note: nearly all actives have a fitted effect of over 55% in size
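Chicken DT40 Tdp1-/- cells complemented with human TDP1, 400 cells/well, exposed to compounds plus 20 nM camptothecin for at least 48 h at 37 C; viability read as ATP content by CellTiter-Glo luminescence.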
TDP1 cell noCPT: qHTS for Inhibitors of human tyrosyl-DNA phosphodiesterase 1 (TDP1): qHTS in cells in absence of CPT; DT40 Tdp1-/- hTDP1 cells, no CPT, ATP luminescence, 48 h; actives 15% (n = 420,000); AID 686978, 2013; Potency, µM (highest dose often 46.2 µM), usual class: inhibitors; note: nearly all actives have a fitted effect of over 55% in size
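Stably hTDP1-transfected Tdp1-null chicken DT40 cells were treated with library compounds minus camptothecin and grown for at least 48 hr at 37 °C, after which cellular ATP was quantified by luminescence.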
KB-3-1 tox: qHTS assay for MDR1-selective chemotherapeutics: Primary screen using the parental adenocarcinoma cell KB-3-1 | actives 1.4% (n = 400,000) | Potency, µM (top dose mostly 46.1 µM), hits mostly cytotoxic | KB-3-1 viability, CellTiter-Glo ATP luminescence, 72 h; note: nearly all actives have a fitted effect of over 60% in size
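72 h, 37 °C compound treatment of KB-3-1 parental cells; CellTiter-Glo added, 10 min, luminescence read. Data corrected against DMSO-only plates and normalized before curve fitting.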
HT1080 IDH1KD tx: qHTS for induction of synthetic lethality in tumor cells producing 2HG: qHTS for the HT-1080-IDH1KD cell line | Potency, µM (highest dose often 46.1 µM), most hits filed as cytotoxic | actives 2% (n = 360,000) | AID 686971, 2013 | HT-1080 IDH1 knockdown viability, ATP luminescence, 48 h
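% activity derives from luminescence (CellTiter-Glo), normalised to DMSO and no-cell wells. HT-1080-IDH1KD cells, 750/well, had 48 h compound exposure at 37 °C.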
KB-V1 cytotox: qHTS assay for MDR1-selective chemotherapeutics: Primary screen using the drug-selected MDR subline cells KB-V1 | actives 3.4% (n = 400,000) | Potency, µM (highest dose often 46.1 µM), most hits filed as cytotoxic | KB-V1 MDR cells viability, CellTiter-Glo, 72 h | AID 1347076, 2019; note: nearly all actives have a fitted effect of over 60% in size
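KB-V1 cells (P-gp-expressing MDR subline of KB-3-1) in phenol-red-free DMEM with 10% FBS were exposed to library compounds over a concentration series for 72 h at 37 degrees C. Viability read by CellTiter-Glo luminescence; concentration-effect curves fitted after normalization.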
Hits are given with their value; n = inactive; u = inconclusive; x = not tested or not shown; [ ] = another dose, or the depositor's remark. Sampled rows, rich in hits. Any-hit rate of the full collection: about 19%. Calls come from the whole dose curve; as a rule, active = well fitted curve in the direction sought with a large enough effect; inconclusive = small, poorly fitted or top-dose-only effect, or another doubt; inactive = no such curve, though single readings can be large; an effect the other way counts as inactive or inconclusive.

SMILES	HT1080NT lethal	DT40 TDP1 CPT	TDP1 cell noCPT	KB-3-1 tox	HT1080 IDH1KD tx	KB-V1 cytotox
COC(=O)CN1C(=O)C(C)(C)c2cc(S(=O)(=O)NCc3ccc(Cl)cc3)ccc21	x	u	n	n	x	n
Cc1cc(=O)[nH]c(SCCCOc2ccc(F)cc2)n1	n	n	n	n	n	18µM
CCN(CC)CCCNc1oc(/C=C/c2ccc(OC)c(OC)c2)nc1C#N	x	n	u	x	x	x
O=[N+]([O-])c1ccc2c(c1)CO[C@@]21O[C@H](CCO)C[C@H](O)[C@H]1O	n	n	u	n	n	n
C=CCNc1nnc(SC2CC(=O)N(c3ccc(OC)cc3)C2=O)s1 (centres undefined)	u	3.7µM	4.6µM	n	u	n
COc1ccc(NC(=O)C(=O)N/N=C\c2ccc(CNC(=O)C(=O)Nc3ccc(C)c(C)c3)o2)c(OC)c1	n	5.17µM	9.2µM	13µM	n	u
COc1ccc(NC(=O)c2ccc(COc3ccc(C)cc3)o2)cc1	n	u	u	n	n	n
Cc1ccc([N+](=O)[O-])cc1S(=O)(=O)N(C(=O)c1ccncc1)c1ccc2oc3c(c2c1)CCCC3	n	n	n	n	u	n
CCOc1ccc(-n2ccc(=O)c(C(=O)O)n2)cc1	n	n	n	n	n	n
CCCNC(=O)C1(C)CCCN(C(=O)c2ccc3snnc3c2)C1 (centres undefined)	u	n	n	n	n	n
CC(=O)C1=CCC(c2ccccc2)N(S(=O)(=O)c2ccccc2)C1 (centres undefined)	n	29.1µM	18.4µM	n	n	n
O=C(Cn1ncc2c([nH]c3ccccc32)c1=O)NCCCN1CCN(c2ccc(F)cc2)CC1	x	u	u	n	x	n
COc1cccc(CNc2ncc(C(=O)Nc3cc(OC)c(OC)c(OC)c3)c(C)n2)c1	u	8.2µM	9.2µM	8.2µM	u	n
O=Cc1ccc(-c2c(-c3ccccc3)oc3c2C(OCCCCO)CCC3)o1 (centres undefined)	u	u	u	n	u	n
Cc1ccc(N2C(=O)c3cccc4c([N+](=O)[O-])ccc(c34)C2=O)c2cccnc12	u	0.82µM	0.73µM	0.065µM	u	u
CC(=O)Nc1nonc1-c1nnc(SCc2ccc(F)cc2)n1C	x	n	u	n	x	n
N#C/C(=C\c1ccc(C(=O)O)cc1)c1ccccn1	n	n	n	n	n	n
Cc1ccc(S(=O)(=O)Nc2ccc(O)c3cccnc23)cc1	n	2.9µM	6.5µM	n	u	n
COc1ccccc1CNC(=O)CCn1c(=O)c2ccccc2n(CC(=O)Nc2ccc(C)cc2)c1=O	x	u	u	n	x	n
COc1cc(C(=O)Nc2ccc3ccccc3c2)cc(OC)c1OC	1.3µM	u	0.65µM	u	0.58µM	u
CCOC(=O)c1c(C)n(C)c2c(C)cc(O)c(OC(C)=O)c12	n	9.2µM	13µM	n	n	n
CC(=O)c1ccccc1-c1ccc2c(c1)CC(CNC(=O)Cc1c[nH]c3ccccc13)O2 (centres undefined)	x	n[9.04 µM]	n	x	x	x
COc1ccccc1CCn1cnc(Cc2cccc(F)c2)c1C(C)C	u	u	u	u	u	18µM
NC(=O)c1cc(S(=O)(=O)N2CCCC2)ccc1OCCOc1ccccc1F	n	n	n	n	n	n
CCc1cc2c(=O)c(-c3cnn(-c4ccccc4)c3)c(C)oc2cc1OCC(=O)Nc1ccc(F)c(F)c1	n	14.6µM	9.2µM	n	n	u
SMILES	HT1080NT lethal	DT40 TDP1 CPT	TDP1 cell noCPT	KB-3-1 tox	HT1080 IDH1KD tx	KB-V1 cytotox
COc1ccc(-c2cc3nc(-c4ccccc4)cc(N4CCN(C(C)=O)CC4)n3n2)cc1	u	n	2.6µM	n	16µM	n
CC1(C(=O)NS(=O)(=O)c2ccccc2Cl)CCN1C(=O)CCc1cccs1 (centres undefined)	n	n	n	n	n	n
COCc1cc(C)nc(SCC(=O)Nc2nc(C)cs2)c1C#N	u	u	16µM	u	n	n
O=C(Nc1ccc(F)cc1)c1cccnc1	n	9.2µM	u	n	n	u
CN(c1ncnc2c1c(-c1ccccc1)cn2-c1cccc(Cl)c1)C1CCCCC1	x	n	n	x	x	x
COc1cc(-c2cccc([C@H]3[C@@H]4C=CC[C@@H](C)[C@@H]4C(=O)N3Cc3ccccc3)c2)cc(OC)c1OC	u	8.2µM	7.3µM	n	u	n
COc1ccc(S(=O)(=O)N2CCC(N3CCN(Cc4ccc(F)cc4)C(=O)C3=O)CC2)cc1	x	n	n	n	x	n
NC(=O)c1ccc(CSc2nc3ccccc3s2)cc1	n	n	n	u	n	u
Clc1ccc(-c2cn3ccccc3n2)cc1	n	n	n	n	n	n
Cc1ccc2c(c1)-c1onc(C(=O)N3CCN(c4cc(C)ccc4C)CC3)c1CO2	x	x	x	n	x	n
COc1ccc(N2CCN(C(=O)c3cc4c(C)nc5ccccc5c4o3)CC2)cc1	n	16.4µM	9.2µM	n	n	u
COc1ccc(S(=O)(=O)N2CCC3(CC2)OCCN3S(=O)(=O)c2cccs2)cc1	n	n	u	n	n	8.2µM
CC(C)NC(=O)c1ccccc1NC(=O)C1COc2ccccc2O1 (centres undefined)	n	u	20.6µM	n	n	u
N#Cc1ccsc1NC(=O)CN1C(=O)NC2(CCCCC2)C1=O	n	n	n	n	n	n
CCOC(=O)Nc1nnc(-c2cccc(OC)c2)s1	n	n	n	n	n	n
CCC1(C)Cc2ccccc2-c2nc(NCCO)n(-c3ccccc3)c(=O)c21 (centres undefined)	n	4.1µM	4.6µM	n	n	u
O=C(NCCCNC(=O)c1ccc(F)cc1)c1ccc(F)cc1	n	n	n	n	n	n
COc1ccc(Nc2nc(NCC3CCCO3)nc(N)c2[N+](=O)[O-])cc1 (centres undefined)	n	u	u	n	n	n

High-throughput results from PubChem BioAssay.
